Test results published in PubChem BioAssay AID1159580 (chemical genetic matrix, 2015).
“And” between values parts separate entries of the source, which are not always exact repeats. Equal entries are not always repeated. Out of some 5,500 compounds screened, about 2,000 (36%) were called active. Inconclusive results (about 18%) are left out. The list shows a part of the results. Unmarked numbers belong to inactive results. No stated cut-off is given here; in the data, active means normalized growth mostly below about 0.91 (no sharp cut-off); inconclusive means no clear call, values can overlap the other calls; inactive means mostly above about 0.92.

Experiment: chemical genetic growth profiling, strain panel (AID 1159580);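 further: tested at 20 µM; growth read once vehicle control cultures reached saturation at 30 °C; 1 = growth at the plate median or of vehicle wells; lower values mean less growth of the strain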
Conditions: S. cerevisiae deletion strains, growth OD

## O=[N+]([O-])O[C@H]1CO[C@H]2[C@@H]1OC[C@H]2O[N+](=O)[O-]
Locus YAL013W, strain DEP1, hits give low values
  normalized growth: 1.01
Locus YAL021C, strain ccr4, hits give low values
  normalized growth: 0.993
Locus YAL026C, strain drs2, hits give low values
  normalized growth: 1.01
Locus YAL030W, strain snc1, hits give low values
  normalized growth: 1
Locus YBL061C, strain skt5, hits give low values
  normalized growth: 1
Locus YBR009C, strain hhf1, hits give low values
  normalized growth: 1
Locus YBR021W, strain FUR4, hits give low values
  normalized growth: 1.01
Locus YBR023C, strain chs3, hits give low values
  normalized growth: 0.984
Locus YBR171W, strain sec66, hits give low values
  normalized growth: 0.993
Locus YBR229C, strain ROT2, hits give low values
  normalized growth: 1.01
Locus YBR231C, strain swc5, hits give low values
  normalized growth: 0.981
Locus YBR279W, strain paf1, hits give low values
  normalized growth: 0.978
Locus YCL011C, strain gbp2, hits give low values
  normalized growth: 0.99
Locus YCL016C, strain dcc1, hits give low values
  normalized growth: 0.97
Locus YCL029C, strain bik1, hits give low values
  normalized growth: 1.03
Locus YCL061C, strain MRC1, hits give low values
  normalized growth: 0.985
Locus YCL069W, strain vba3, hits give low values
  normalized growth: 0.999
Locus YCR088W, strain abp1, hits give low values
  normalized growth: 0.985
Locus YDL005C, strain med2, hits give low values
  normalized growth: 0.991
Locus YDL035C, strain GPR1, hits give low values
  normalized growth: 1.03
Locus YDL040C, strain nat1, hits give low values
  normalized growth: 0.999
Locus YDL074C, strain BRE1, hits give low values
  normalized growth: 1.01
Locus YDL101C, strain DUN1, hits give low values
  normalized growth: 1
Locus YDL134C, strain PPH21, hits give low values
  normalized growth: 1.01
Locus YDL185W, strain tfp1, hits give low values
  normalized growth: 1.01
Locus YDL192W, strain arf1, hits give low values
  normalized growth: 1.02
Locus YDR001C, strain nth1, hits give low values
  normalized growth: 0.991
Locus YDR069C, strain doa4, hits give low values
  normalized growth: 1
Locus YDR101C, strain arx1, hits give low values
  normalized growth: 0.989
Locus YDR137W, strain rgp1, hits give low values
  normalized growth: 0.971
Locus YDR159W, strain sac3, hits give low values
  normalized growth: 1.01
Locus YDR162C, strain NBP2, hits give low values
  normalized growth: 1.02
Locus YDR195W, strain ref2
  normalized growth: 0.977
Locus YDR297W, strain sur2, hits give low values
  normalized growth: 0.99
Locus YDR318W, strain mcm21, hits give low values
  normalized growth: 1.05
Locus YDR334W, strain swr1, hits give low values
  normalized growth: 0.991
Locus YDR335W, strain msn5, hits give low values
  normalized growth: 0.995
Locus YDR388W, hits give low values
  normalized growth: 1.02
Locus YDR392W, strain spt3, hits give low values
  normalized growth: 0.91
Locus YDR502C, strain sam2, hits give low values
  normalized growth: 1.03
Locus YEL003W, strain gim4, hits give low values
  normalized growth: 1
Locus YEL037C, strain rad23, hits give low values
  normalized growth: 0.995
Locus YEL061C, strain CIN8 (second series), hits give low values
  normalized growth: 0.99
Locus YEL061C, strain CIN8, hits give low values
  normalized growth: 1.01
Locus YER015W, strain faa2, hits give low values
  normalized growth: 1.01
Locus YER016W, strain bim1, hits give low values
  normalized growth: 1
Locus YER110C, hits give low values
  normalized growth: 1.02
Locus YER111C, strain swi4, hits give low values
  normalized growth: 0.979
Locus YER155C, strain BEM2 (second series), hits give low values
  normalized growth: 0.998
Locus YER155C, strain BEM2, hits give low values
  normalized growth: 1.01
Locus YER167W, strain BCK2, hits give low values
  normalized growth: 1.02
Locus YFR010W, strain ubp6, hits give low values
  normalized growth: 1
Locus YGL078C, strain dbp3, hits give low values
  normalized growth: 1.02
Locus YGL086W, strain mad1, hits give low values
  normalized growth: 1.01
Locus YGL167C, strain pmr1, hits give low values
  normalized growth: 1
Locus YGL173C, strain kem1, hits give low values
  normalized growth: 1
Locus YGL227W, strain vid30, hits give low values
  normalized growth: 0.986
Locus YGL240W, strain doc1, hits give low values
  normalized growth: 0.988
Locus YGL248W, strain PDE1, hits give low values
  normalized growth: 0.999
Locus YGL253W, strain hxk2, hits give low values
  normalized growth: 1.01
Locus YGR078C, strain PAC10, hits give low values
  normalized growth: 1.03
Locus YGR135W, strain pre9, hits give low values
  normalized growth: 1.04
Locus YGR252W, strain gcn5, hits give low values
  normalized growth: 1.3 [resistant] (active)
Locus YHR013C, strain ard1, hits give low values
  normalized growth: 0.971
Locus YHR027C, strain rpn1, hits give low values
  normalized growth: 0.998
Locus YHR030C, strain SLT2, hits give low values
  normalized growth: 1.01 and 0.95
Locus YHR079C, strain IRE1 (second series), hits give low values
  normalized growth: 1.02
Locus YHR079C, strain IRE1, hits give low values
  normalized growth: 0.956
Locus YHR094C, strain hxt1, hits give low values
  normalized growth: 1.02
Locus YHR129C, strain ARP1, hits give low values
  normalized growth: 1.01
Locus YHR142W, strain chs7, hits give low values
  normalized growth: 0.991
Locus YHR200W, strain rpn10, hits give low values
  normalized growth: 1.02
Locus YIL066C, strain RNR3, hits give low values
  normalized growth: 1.02
Locus YIL073C, strain SPO22, hits give low values
  normalized growth: 1.06
Locus YIL125W, strain kgd1, hits give low values
  normalized growth: 1.01
Locus YIR030C, strain dcg1, hits give low values
  normalized growth: 1.01
Locus YJL092W, strain hpr5, hits give low values
  normalized growth: 0.999
Locus YJL095W, strain BCK1 (second series), hits give low values
  normalized growth: 0.992
Locus YJL095W, strain BCK1, hits give low values
  normalized growth: 1.01 and 0.925
Locus YJL115W, strain asf1, hits give low values
  normalized growth: 0.991
Locus YJL129C, strain trk1, hits give low values
  normalized growth: 0.991
Locus YJL134W, strain LCB3, hits give low values
  normalized growth: 1.02
Locus YJL154C, strain vps35, hits give low values
  normalized growth: 0.998
Locus YJL164C, strain tpk1, hits give low values
  normalized growth: 0.988
Locus YJL166W, strain qcr8, hits give low values
  normalized growth: 0.984
Locus YJL168C, strain set2, hits give low values
  normalized growth: 1
Locus YJL187C, strain SWE1 (second series), hits give low values
  normalized growth: 1.01
Locus YJL187C, strain SWE1, hits give low values
  normalized growth: 1
